This is an account of results in PubChem BioAssay (EPA / NIEHS).

SMILES strings stand for the structures. Several values for one entry are separate records, joined by “and”; a condition that tells them apart may be missing. Identical values can stand only once. Inconclusive results are not listed. The source holds several records for some structures; these can differ, active in one and inactive in another. Activity calls are given as the source filed them. The calls were made as follows, unless noted: active = hit-call score of the fitted dose curve at least 0.9, where 1 is the maximum; inactive = score below 0.9.

One assay deals with DIO3 (gene 1735). The assay can be described thus: CCTE_GLTED_hDIO3: CCTE's human Deiodinase 3 (DIO3) Inhibition Assay, Great Lakes Toxicology and Ecology Division (GLTED) Lab (AID 2284055; active = hit-call score of the fitted dose curve at least 0.9, where 1 is the maximum;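 also: potency is for inhibition seen as loss of released iodide signal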). As for the experimental part:
CCTE_GLTED_hDIO3 is a cell-free, single-readout assay designed to test the inhibitory activity of chemicals toward human iodothyronine Deiodinase type 3 (DIO3) enzyme. Enzyme is incubated in presence of test chemical for 3 hours during which uninhibited enzyme liberates free iodide from substrate. Free iodide is measured in a second step using the Sandell-Kolthoff method.CCTE_GLTED_hDIO3 is the assay component measured from the CCTE_GLTED_hDIO3 assay. It is designed to make measurements of enzyme activity, a form of enzyme reporter, as detected with absorbance signals by spectrophotometry.Data from the assay component CCTE_GLTED_hDIO3 was analyzed into 1 assay endpoint. This assay endpoint, CCTE_GLTED_hDIO3, was analyzed in the positive analysis fitting direction relative to DMSO as the negative control and baseline of activity. Using a type of enzyme reporter, loss-of-signal activity can be used to understand changes in the enzymatic activity as they relate to the gene DIO3. Furthermore, this assay endpoint can be referred to as a primary readout, because the performed assay has only produced 1 assay endpoint. To generalize the intended target to other relatable targets, this assay endpoint is annotated to the 'deiodinase' intended target family, where the subfamily is 'deiodinase Type 3'.
[…] assay, developed at Great Lakes Toxicology and Ecology Division (GLTED) within the EPA's Center for Computational Toxicology and Exposure (CCTE), is designed to test the chemicals' ability to inhibit DIO3. Assay uses human deiodinase type 3 (DIO3) enzyme produced with adenovirus expression system. Assay is based on iodide release measured by the Sandell-Kolthoff method and is run in 96-well plate format with assay plates run in triplicate (n=3). The method used for the deiodinase assay was largely based on Renko et al. (2012, 2015). These works describe the utilization of the SK reaction to measure deiodinase-liberated iodide in a 96-well-plate format. The SK reaction is based on the reduction of the yellow-colored cerium IV to the non-colored cerium III by arsenic, with the rate of this reaction increased in the presence of iodide in a concentration-dependent manner (Sandell and Kolthoff, 1937). Iodinated test chemicals can interfere as competitive inhibitors, or if the stock chemical has contaminating free-iodide present. Other chemicals, e.g.: nitrite, iron, and thiocyanate can interfere with the Sandell-Kolthoff reaction (see Sandell and Kolthoff, 1937).

Assay [1] can be described thus: CCTE_Shafer_MEA_acute_AB: CCTE's Alamar Blue Assay for Cytotoxicity in the Neural Acute Assay, Shafer Lab (AID 2284069; active = hit-call score of the fitted dose curve at least 0.9, where 1 is the maximum;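 also: active compounds lower the viability signal compared with DMSO wells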). Summed up:
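Read-out: resazurin fluorescence (ex 544, em 590 nm) after CTB reagent at 1:6 dilution in fresh media. Cells: primary rat cortical neuron networks, DIV 13 or 15, chemically exposed on MEA plates; DMSO as negative control/baseline.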
A general note: Resazurin is reduced to fluorescent resorufin, in cell work by metabolically active cells.

Assay [2] can be described thus: CCTE_Shafer_MEA_acute_LDH: CCTE's Lactate Dehydrogenase Assay for Cytotoxicity in the Neural Acute Assay, Shafer Lab (AID 2284086; active = hit-call score of the fitted dose curve at least 0.9, where 1 is the maximum;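 also: active means LDH release rises above DMSO vehicle level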). Summed up:
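Rat cortical neurons cultured on microelectrode arrays; baseline 40-min recording, compound added, second 40-min recording; medium then sampled for released LDH (colorimetric kit, 490 nm). DMSO = negative control.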

A short description of assay [3]: CCTE_Shafer_MEA_dev_per_network_spike_spike_number_mean: CCTE's Neural Network Formation Assay for Mean Number of Spikes in a Network Spike, Shafer Lab (AID 2284053).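 As to AC50: fitted as decrease in spikes per network spike relative to DMSO.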 The method in brief:
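Rat cortical primary cultures on 48-well MEA; compound from day 0, re-dosed with full media change DIV 5, 9. Recorded DIV 5, 7, 9, 12; spikes in 0.05 s window at network-spike peak ÷ total network spikes; AUC; loss vs DMSO.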

A short description of assay [4]: CCTE_Shafer_MEA_dev_per_network_spike_spike_percent: CCTE's Neural Network Formation Assay for Percent of Spikes in a Network Spike, Shafer Lab (AID 2284054). Summed up:
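Rat primary cortical neurons were grown on 48-well MEA plates (16 electrodes/well), exposed from plating day 0 through day 12, with treatment renewed on DIV 5 and 9. Percent of spikes within 0.05 s network-spike peaks was measured, summarised as AUC across days 5, 7, 9, 12.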

The nature of assay [5]: CCTE_Shafer_MEA_dev_LDH: CCTE's Lactate Dehydrogenase Assay for Cytotoxicity in the Neural Network Formation Assay, Shafer Lab (AID 2284068; active = hit-call score of the fitted dose curve at least 0.9, where 1 is the maximum;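 also: exposure for twelve days from plating with re-dosing on DIV 5 and 9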). The method in brief:
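Rat cortical primary neurons, MEA culture; dosing day 0–12, full medium plus compound exchange DIV 5, 9. Read-out: LDH enzyme activity, spectrophotometric. DMSO = negative control/baseline; signal loss → cytotoxicity.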

A short description of assay [6]: CCTE_Shafer_MEA_dev_AB: CCTE's Alamar Blue Assay for Cytotoxicity in the Neural Network Formation Assay, Shafer Lab (AID 2284083; active = hit-call score of the fitted dose curve at least 0.9, where 1 is the maximum;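 also: resazurin reduction fluorescence as viability of cultured neurons; twelve days of exposure from plating with re-dosing on DIV 5 and 9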). Summed up: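 Rat cortical primary cultures, 1.5 x 10^5 cells/well on MEA; continuous compound exposure over 12 days of network development, re-dosed with full medium change DIV 5 and 9. Alamar Blue fluorescence; loss of signal = cytotoxicity vs DMSO baseline.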

Assay [7] can be described thus: CCTE_Shafer_MEA_dev_mutual_information_norm: CCTE's Neural Network Formation Assay for Mutual Information Normalization, Shafer Lab (AID 2284091).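 As to AC50: mutual information between electrodes summarised as area under curve across four recording days; potency is for a decrease in mutual information relative to DMSO.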 Summed up:
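Primary rat cortical neurons on PEI-coated 48-well MEA plates, 1.5 x 10^5 cells/well, exposed from day 0 through day 12 with re-dosing at DIV 5 and 9. Mutual information between electrodes recorded days 5, 7, 9, 12; trapezoidal AUC, loss-of-signal fit versus DMSO.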

Assay [8] in a line: CCTE_Shafer_MEA_dev_correlation_coefficient_mean: CCTE's Neural Network Formation Assay for Mean Correlation Coefficient, Shafer Lab (AID 2284093).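 As to AC50: well mean pairwise spike train correlation integrated as AUC over recording days 5 to 12; potency fitted for loss of correlation relative to DMSO vehicle wells.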 The method in brief: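 Rat cortical cultures, 1.5 x 10^5 cells/well, dosed from day 0 for 12 days. Spontaneous spikes recorded DIV 5/7/9/12; electrode-pair correlation coefficients averaged, AUC taken. Fit in loss direction vs DMSO.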

Assay [9] can be described thus: UKN2_HCS_IMR90_neural_migration: University of Konstanz (UKN) Leist Lab Neural Crest Cell Migration Assay in human induced IMR90 Pluripotent Stem Cells (UKN2) (AID 2284204). As to conditions: actives raise or lower the signal. The method in brief: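 iPSC-derived IMR90 neural crest cells seeded around stoppers on PLO/laminin/fibronectin; migration started in N2-S medium with EGF/FGF, compounds added after 24 h for 24 h. Migration into cell-free area imaged after calcein-AM/Hoechst staining; bidirectional fit versus DMSO.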

A word on the AC50: it is the concentration giving half of the maximal activity seen. For `CC#Cc1cc(C)nc(Nc2ccccc2)n1`, the AC50 in the assay on DIO3 (gene 1735) is 3.73 µM (active). Besides, the result in [1] and in assay [2] was inactive.
Regarding `ClC1=C(Cl)[C@]2(Cl)[C@@H]3[C@@H](Cl)[C@H]4O[C@H]4[C@@H]3C1(Cl)C2(Cl)Cl`, the concentration at half-maximal activity (AC50) in [3] is 27.1 µM (active); in assay [4], 26.1 µM (active); in assay [5] it was 22.5 µM (active); in [6], 23.9 µM (active); in assay [8], 27.5 µM (active). For the same compound, the call in assay [1], in assay [2] and in assay [7] was inactive.
`NS(=O)(=O)C(F)(F)C(F)(F)C(F)(F)C(F)(F)C(F)(F)C(F)(F)C(F)(F)C(F)(F)F`: the concentration at half-maximal activity (AC50) in assay [3] was 15 µM (active); in assay [4], 4.59 µM (active); in [5], 27.6 µM (active) and 23.6 µM (active); in assay [6], 24 µM (active); in assay [8], 22.6 µM (active). The result in [3], in assay [4], in [6], in assay [7] and in [8] was inactive.
For `Clc1ccc(C(c2ccccc2Cl)C(Cl)(Cl)Cl)cc1` (stereo not given), the half-maximal activity concentration (AC50) in assay [3] is 0.215 µM (active); in assay [4], 0.708 µM (active); in [5], 2.38 µM (active); in [6], 6.13 µM (active); in assay [7], 11.3 nM (active); in assay [8] it was 0.199 µM (active).
With `CCC(C)(CC)c1cc(NC(=O)c2c(OC)cccc2OC)on1`, the result in [1] and in [2] was inactive.
On to `O=C(NC(=O)c1c(F)cccc1F)Nc1cc(Cl)c(OC(F)(F)C(F)F)c(Cl)c1`, for which the outcome in assay [1] was inactive.
As to `CCSC(=O)N(CC)C1CCCCC1`, the outcome in assay [1] and in assay [2] was inactive.
On to `c1cc2ccc3cccc4ccc(c1)c2c34`, for which the outcome in assay [3], in [4], in assay [5], in [6], in assay [7] and in assay [8] was inactive.
For `O=C(O)C(F)(F)C(F)(F)C(F)(F)C(F)(F)C(F)(F)C(F)(F)C(F)(F)C(F)(F)F`, the compound was classed as inactive in assay [3], in [4], in assay [5], in assay [7] and in assay [8].
In the case of `CCCCCCCCCC[N+](C)(C)CCCCCCCCCC`, the AC50 is 3.56 µM (active) in the assay on DIO3 (gene 1735), 20 µM (active) in [1] and 31.3 µM (active) in assay [2].
Turning to `COS(=O)(=O)OC`, in assay [1], the call was inactive.
As for `ClC(Cl)=C(c1ccc(Cl)cc1)c1ccc(Cl)cc1`, the concentration at half-maximal activity (AC50) in assay [3] is 3.63 µM (active); in [4] it was 3.83 µM (active); in assay [5], 5.14 µM (active); in [6], 6.02 µM (active); in assay [7] it was 2190 nM (active); in assay [8] it was 3.9 µM (active). The call in assay [1] and in [2] was inactive.
Regarding `Nc1ccc(-c2ccc(N)cc2)cc1`, in assay [2], the outcome was inactive.
Same read-out and setting: for `O=C(N[C@H]1CN2CCC1CC2)c1cc2ccoc2cn1` the value was “inactive”.
Regarding `CCC(C)(c1ccc(O)cc1)c1ccc(O)cc1`, the outcome in assay [3], in assay [4], in assay [1], in assay [6], in assay [2] and in assay [7] was inactive. Further, the call in assay [8] was inactive.
Consider `CO/C=C(/C(=O)OC)c1ccccc1COc1cccc(C(F)(F)F)n1`, for which the AC50 in assay [3] is 218 nM (active) and 739 nM (active); in assay [4] it was 245 nM (active) and 751 nM (active); in [5], 122 nM (active) and 665 nM (active); in assay [6], 856 nM (active) and 1.12 µM (active); in [7] it was 183 nM (active) and 312 nM (active); in assay [8], 244 nM (active) and 459 nM (active). For the same compound, the result in [1], in assay [2] and in [9] was inactive.
In the case of `O=C(O)C(F)(F)C(F)(F)C(F)(F)C(F)(F)C(F)(F)F`, the compound was classed as inactive in assay [3], in [4], in assay [5], in assay [1], in assay [2] and in assay [7]. In assay [8], the outcome was inactive.
